Assay results published in PubChem BioAssay (NCI).
The panel holds about 79,000 compounds, 15% with a hit somewhere; the sample as a whole holds those more often. No stated cut-off is given here; in the data, active means growth inhibition above about 70%; inactive means the rest. Where a SMILES comes first, the peptide text is derived from it. [ ]: non-standard residue; d: D form. The star is where a group is joined. ξ: configuration not given here. ξV = CC(C)C(N)C(=O)O; ClAc = O=C(CCl)*

Experiments:
[1] = NCI Yeast Anticancer Drug Screen. Data for the rad50 strain (AID 155);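 further: 0% = growth of vehicle-only cultures of the same strain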; details: S. cerevisiae rad50 strain growth inhibition; at 50.0 µM; hits give high values
How it was run: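 Cells are treated with compound, grown, and their growth is then scored against vehicle-only cultures of the same repair-deficient yeast strain.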

[2] = NCI Yeast Anticancer Drug Screen. Data for the mec2-1 strain (AID 157); details: S. cerevisiae mec2-1 strain, at 50.0 µM, hits give high values
How it was run: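 Yeast mec2-1 mutant treated with compound. Readout: growth inhibition vs vehicle controls.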

[3] = NCI Yeast Anticancer Drug Screen. Data for the mlh1 rad18 strain (AID 175); details: S. cerevisiae mlh1 rad18 strain growth inhibition; at 50.0 µM; hits give high values
How it was run: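 Yeast w/ defined DNA-repair lesions; compound exposure; growth vs vehicle controls → % inhibition.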

Measured: growth inhibition

CCN(CC#N)c1ccc(Nc2cc(Cl)ccc2Cl)cc1
inactive: [1] 8.75% | [2] -22.1% | [3] 0.3%

Oc1ccccc1C=NCC1CCC(CN=Cc2ccccc2O)CC1 (stereo unspecified)
inactive: [1] 8.85% | [2] 13.1% | [3] 21%

COc1cccc(N2C(=O)CSC2=S)c1
inactive: [1] 32.7% | [2] 7.95% | [3] 46.8%

CCCCCCCCCCCCOc1ccccc1
inactive: [1] 6.15% | [2] -14.3% | [3] 7.6%

Nc1ccccc1CCc1ccccc1N
inactive: [1] 18.2% | [2] -10.1% | [3] 12.4%

Cc1ccc(NC(=O)/C=C/C(=O)O)c(NC(=O)/C=C/C(=O)O)c1
inactive: [1] 4.8% | [2] -1.15% | [3] 28.8%

Cc1ccc(CNc2ccc(F)cc2)cc1
inactive: [1] 29.9% | [2] 28.9% | [3] 19.8%

O=C1CCC2CN3CCc4c([nH]c5ccccc45)C3CC2C1 (stereo unspecified)
inactive: [1] 26.2% | [2] 14.4% | [3] 32.7%

Cc1ccc(Cl)cc1NCN1C(=O)c2ccccc2C1=O
inactive: [1] 1.35% | [2] -2.4% | [3] 11.1%

CC(C)C(NC(=O)CNC(=O)CCl)C(=O)O (stereo unspecified) (ClAc-Gly-[ξV]-OH)
inactive: [1] 7.6% | [2] -16.5% | [3] 4.1%

S=c1[nH]nc(NC2CCCCC2)s1
inactive: [1] -4.4% | [2] -12% | [3] -7.1%

CCO/C=C1\SC(=S)N(c2ccc(C(=O)O)cc2)C1=O
inactive: [1] -6.05% | [2] -16.3% | [3] 13.2%

NC(=S)N/N=C/c1cc([N+](=O)[O-])ccc1Cl
inactive: [1] 10.8% | [2] -9.75% | [3] 10.2%

CC(C)N(C)c1ccc(N=Nc2cc(Cl)ccc2Cl)cc1
inactive: [1] -27.6% | [2] -36.8% | [3] -24.4%

O=C(Cc1nc2ccccc2[nH]c1=O)N/N=C/c1ccc2c(c1)CCC2
inactive: [1] -30.2% | [2] -28.6% | [3] -37.4%

Cc1cccc(-c2nc3cc(Cl)ccc3c(=O)o2)c1
inactive: [1] -10.8% | [2] -13.6% | [3] 6.6%

CCCCCCC(=O)CCCC(C)CCCC(C)C (stereo unspecified)
inactive: [1] -13.5% | [2] -23.6% | [3] -3.85%

COC(=O)C1=CCCC2CN3CCc4c([nH]c5ccccc45)C3CC12 (stereo unspecified)
inactive: [1] 13.8% | [2] -7.8% | [3] 18%

COc1ccc(C(CCl)(CCl)c2ccc(OC)c(N)c2)cc1N
inactive: [1] 12.3% | [2] 14% | [3] 28.6%

Cc1ccc(NCN2C(=O)c3ccccc3C2=O)cc1Cl
inactive: [1] 20.1% | [2] -5.55% | [3] 28.3%

c1coc(-c2nc(N=C3N=c4ccccc4=N3)[nH]c2-c2ccco2)c1
inactive: [1] 16.6% | [2] 18.9% | [3] 4%

O=C(CN1C(=O)c2ccccc2C1=O)c1ccc(Br)cc1
inactive: [1] 14.2% | [2] 16.1% | [3] 12.9%
